Among the data in PubChem BioAssay are remaining activity values, retold here.

The structures appear in SMILES notation. A number with no mark means an inactive call. The rule behind the calls is not given here.

The test system of this test is Aerobactin synthetase IucA (Klebsiella pneumoniae, hypervirulent). The test is described as follows: IucA enzyme inhibition, biochemical, LOPAC library, absorbance readout (AID 1346212).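 Note: 100% = no compound wells and 0% = no enzyme wells.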 To be noted: IucA enzyme assay, absorbance (OD) readout; active compounds read low;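 tested at 8 µM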.
In the case of `CCCCCCC(=O)OC1CC(C)(C)NC(C)(C)C1`, the remaining activity is 109%.
For `Cn1ccnc1` the value was 101%; for `CCN(CC)C(=O)c1ccc(O)c(OC)c1`, 122%; for `CN1C2CCC1CC(OC(=O)c1c[nH]c3ccccc13)C2` (stereo not drawn), 97.7%.
For `COc1cccc(OC)c1OCCNCC1COc2ccccc2O1` (stereo not drawn) the value was 105%.
As to `N#CC(=C(/N)Sc1ccccc1N)/C(C#N)=C(\N)Sc1ccccc1N`, the remaining activity is 104%.
For `CC(Oc1ccc(Oc2cnc3ccc(Cl)cc3n2)cc1)C(=O)O` (stereo not drawn) the value was 108%; for `CN1[C@@H](CC(=O)c2ccccc2)CCC[C@H]1C[C@H](O)c1ccccc1`, 115%.
In the case of `CC[N+](C)(C)c1cccc(O)c1` it was 86.8%.
In the case of `Ic1ccc(N2CCN(Cc3c[nH]c4ncccc34)CC2)cc1`, the remaining activity was 115%.
For `CNCCC(Oc1ccccc1OC)c1ccccc1` (stereo not drawn) the value was 104%; for `COc1cccc(C(=O)NCCN2CCN(c3ccc(Cl)cc3)CC2)c1`, 124%.
For the compound `NC(Cc1cccc(-c2ccccc2CP(=O)(O)O)c1)C(=O)O` (stereo not drawn), the remaining activity was 103%.
For `O=C(O)c1cc([N+](=O)[O-])ccc1NCCCc1ccccc1` the value was 118%; for `COc1cc2nc(N3CCN(C(=O)C4COc5ccccc5O4)CC3)nc(N)c2cc1OC` (stereo not drawn), 92.2%; for `CCCn1c(=O)c2[nH]c(-c3ccc(S(=O)(=O)O)cc3)nc2n(CCC)c1=O`, 111%.
Take `CC(N)=NCCCC[C@@H](N)C(=O)O`: the remaining activity was 124%.
For `Cc1cnc(C(=O)NCCc2ccc(S(=O)(=O)NC(=O)NC3CCCCC3)cc2)cn1` the value was 81%.
